SNCA expr inh = reduces expression of the alpha-synuclein gene. AID 1671194. Potency, µM (top dose mostly 57.2 µM), actives largely listed as inhibitors. 140,000 tested, 0.17% active. HEK-293 SNCA-luciferase knock-in, luminescence, 24 h; also: nearly all actives have a fitted effect of over 45% in size
KDM5B inh = KDM5B demethylase inhibition; Q9UGL1; KDM5B demethylase, FDH-coupled NADH fluorescence (FDH is formaldehyde dehydrogenase); Potency, µM (series often up to 57.7 µM), hits mostly inhibitors; 220,000 tested, 2.6% active; also: nearly all actives have a fitted effect of over 70% in size
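Inhibition is measured as reduced NADH fluorescence generation from FDH coupling to formaldehyde release. Truncated KDM5BΔAP at 200 nM final acts on H3K4me3 peptide (12.5 µM in substrate mix) in pH 7.5 HEPES buffer with Tween-20, 30 min, room temperature.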
HEK293 viab = reduces viability of HEK-293 SNCA reporter cells; HEK-293-SNCA-luc viability, GF-AFC fluorescence, 24 h; 150,000 tested, 0.12% active; Potency, µM (titrated, usually from 57.1 µM), hits mostly cytotoxic; also: nearly all actives have a fitted effect of over 30% in size
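HEK-293-SNCA-luc cells (1500/well) plated 24 h, then exposed 24 h to a dilution series; GF-AFC added 30 min at 37C, fluorescence 405/540 nm; normalised to medium-only and DMSO wells, Hill fit.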
IP6K1 inhibitor = blocks human inositol hexakisphosphate kinase 1; Q92551; IP6K1 kinase, ADP-Glo luminescence, 2 h; stronger effect = lower value; activity change, % (series mostly up to about 58 µM); 140,000 tested, 0.81% active; in the data active = activity change below about -25%
Target sequence (Q92551 whole entry, looked up): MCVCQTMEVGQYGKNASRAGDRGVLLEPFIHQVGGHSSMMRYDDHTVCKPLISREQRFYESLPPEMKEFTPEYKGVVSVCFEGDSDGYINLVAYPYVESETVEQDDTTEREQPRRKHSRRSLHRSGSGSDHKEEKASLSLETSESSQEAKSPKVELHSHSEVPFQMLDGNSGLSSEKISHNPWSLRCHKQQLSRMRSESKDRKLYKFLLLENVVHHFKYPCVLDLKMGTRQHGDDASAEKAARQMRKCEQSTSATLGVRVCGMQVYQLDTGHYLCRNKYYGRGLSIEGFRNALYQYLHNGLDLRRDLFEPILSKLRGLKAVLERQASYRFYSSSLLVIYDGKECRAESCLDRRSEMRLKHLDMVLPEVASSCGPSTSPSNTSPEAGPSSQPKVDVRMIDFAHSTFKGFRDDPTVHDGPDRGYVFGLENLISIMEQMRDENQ
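ADP-Glo luminescence measures ADP made by human IP6K1 during a 2 h RT reaction with ATP/IP6 (mix at 1.3 mM/130 uM); top library doses 57.5 and 19.1 uM final.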
Numbers stand for hits; . = inactive; ? = inconclusive; / = no result given; [ ] = another dose, or the depositor's remark. Rows were chosen to be rich in hits. Some 3% of all compounds tested hit in one or more screens of this group. Unless noted, calls follow the shape of the dose curve; as a rule, active = well fitted curve in the direction sought with a large enough effect; inconclusive = small, poorly fitted or top-dose-only effect, or another doubt; inactive = no such curve, though single readings can be large; an effect the other way counts as inactive or inconclusive.

SMILES	SNCA expr inh	KDM5B inh	HEK293 viab	IP6K1 inhibitor
CC(C)(C)C(=O)NC1CCN(c2nc3ncccc3o2)CC1	?	25µM	.	.
CC(=O)N[C@@H]1CN(Cc2cc(=O)n3[nH]cnc3n2)C[C@H]1c1ccc(C)o1	.	22µM	.	.
CN1CCCC2(CCN(C(=O)c3cc(=O)[nH]c4ccc(F)cc34)C2)C1=O (stereo unspecified)	?	25µM	.	.
CN(C)S(=O)(=O)N1CCc2c(nc3cc(-c4ccccc4)[nH]n3c2=O)C1	.	22µM	.	.
CCN(CC)CCNC(=O)CCc1cc2cc(OC)ccc2[nH]c1=O	.	28µM	.	.
COC[C@@H]1[C@H](C(=O)Nc2ccc(OC)nc2)CCC(=O)N1C	.	?	.	.
O=C(Nc1cccc(C(F)(F)F)c1)c1nc2c(o1)CCN(Cc1cccs1)CC2	.	32µM	.	.
Cc1ccc2nc(CO[C@H]3CN(C4CCCCC4)C[C@H]3F)[nH]c2c1	.	?	.	.
Cc1ccc2cc(CCC(=O)NCCN3CCN(C)CC3)c(=O)[nH]c2c1	.	?	.	.
c1ccc(OCC2CN(Cc3ccc4[nH]ccc4c3)CC23CN(c2ccccc2)C3)cc1 (stereo unspecified)	20µM	?	?	.
Cc1ccc(C(=O)N2CCN(Cc3ccccc3-c3cccnc3)CC2)cc1	.	/	.[12.5 µM]	.
Cc1c(Cl)cccc1-n1ncc(C(=O)N2CCc3ccccc3C2)c1C1CCN(C(=O)OC(C)(C)C)CC1	22µM	.	.	.
COc1ccccc1Cn1c(=O)c(C(=O)NCc2ccccc2)nc2cccnc21	.	/	.	.
O=C(NC1CCCC1)c1ccc2nnc(-c3cncc(Cl)c3)n2c1	.	100µM	.	.
Cc1nnc2ccc(N3CCCC(NC(=O)c4cccc(Cl)c4)C3)nn12 (stereo unspecified)	/	/	/	.
c1cncc(-c2ccnc(NCCCn3nccc3C3CC3)n2)c1	.	28µM	.	.
O=C(c1ccoc1)N1CCC(Nc2cccnc2)C1 (stereo unspecified)	.	13µM	.	.
O=C(CCC1CCCC1)N1CC[C@@H]2COCCN(Cc3ccncc3)[C@@H]2C1	.	/	?	.
CCc1noc(-c2cccn3c(CNC(=O)C4CCCCC4)nnc23)n1	.	?	.	.
C=CCNC(=O)[C@@H]1Cc2cn(CC#CC)c3cccc(c23)[C@H](CC(C)C)N1	.	.	.	.
Cc1nn(-c2ccccc2)c2c1C(C(C)C)N(C1CCN(C(=O)C3CCCC3)C1)C2=O (stereo unspecified)	/	/	/	.
CN1CCN(C(=O)c2cc(-c3cccc(C(F)(F)F)c3)nc3c2cnn3C)CC1	.	/	.	.
COc1cccc(-c2ccc(C(=O)NCCNC(=O)c3ccccc3)cc2)c1	/	/	/	.
O=c1cc(-c2cccnc2)nc(-c2ccc(CN3CC[C@@H](O)C3)cc2)[nH]1	.	.	.	.
O=C(C1CCC1)N1CCC(=O)N(C2CCCC2)Cc2ccccc21	/	/	/	.
SMILES	SNCA expr inh	KDM5B inh	HEK293 viab	IP6K1 inhibitor
Cc1ccc(-c2cc(C(=O)N3CCC(c4cc(CC(=O)O)[nH]n4)CC3)n[nH]2)o1	.	25µM	.	.
CC(C)C(=O)NC(C)C(=O)N1CCN(c2ccccn2)CC1 (stereo unspecified)	.	?	.	.
COc1ccc(CN2CCOc3nc(-c4ccc(F)cc4F)ncc3C2=O)cc1	.	.	.	.
COc1ccccc1Nc1ccnc(N2CCCC(C(=O)NCCSC)C2)n1 (stereo unspecified)	.	/	.[12.5 µM]	.
COc1ccc(-c2ccc3c(c2)C(=O)N2CCN(C(=O)c4cccnc4)C[C@@H]2C(=O)N3)cc1	.	?	.	.
COc1ccc(C(=O)N2CCc3c(nc4cc[nH]n4c3=O)C2)c(C)c1	.	28µM	.	.
O=C(c1ccccc1Cl)N1CCc2c(nc3cc(-c4ccccc4)[nH]n3c2=O)C1	.	35µM	.	.
O=C(CC1CCCC1)N1C[C@@H](CO)[C@@H]2Oc3c(F)cccc3[C@@H]21	/	/	/	.
Cc1cnc(C2CCN(Cc3ccc(F)cc3F)C2)n1Cc1ccccc1 (stereo unspecified)	.	/	.	.
O=C(NC1CCN(c2nc3ncccc3o2)CC1)C1CCCC1	.	35µM	.	.
CC(C)NC(=O)[C@@H]1C[C@@H](NC(=O)c2ccon2)CN1Cc1cccnc1N	.	.	.	.
C=CCn1cc2c3c(cccc31)[C@H](CC(C)C)N[C@H](C(=O)N1CCOCC1)C2	.	32µM	.	.
COc1ccccc1CC(=O)NCc1nnc2ccc(-c3ccccc3)nn12	.	.	.	.
COc1ncccc1-c1cc2c(ccn2Cc2ccncc2)c(N2CCOCC2)n1	.	7.9µM	.	.
COc1ccc(OC2CCN(C(C)=O)CC2)c(C(=O)NC(C)Cc2cccs2)c1 (stereo unspecified)	.	28.2µM	.	.
O=C(c1cccc(O)c1)N1CC=C(c2cnc3cnc(-c4ccccc4)cn23)CC1	.	28.2µM	.	.
Cc1cnc2c(C(=O)N[C@H](C3CCNCC3)C3CC(O)C3)cnn2c1 (stereo partly specified)	.	32µM	.	.
CN1CCN(c2ccc(-c3nccc4c(=O)cc(N(C)c5ccccc5)oc34)cn2)CC1	.	?	.	.
Cc1nn2c(c1-c1ccccc1Oc1ccccc1)N(Cc1cccc(C(=O)O)c1)CCC2	?	?	.	.
Cn1ncc2c(C(=O)N3CCCCC3)cc(-c3cccc(F)c3)nc21	/	/	/	.
CC(=O)N[C@@H]1CN(S(=O)(=O)c2sccc2C)C[C@H]1c1ccc(C)o1	.	.	.	.
COc1ccccc1-c1cc(C(=O)NCc2ccc(F)cc2)c2cnn(C)c2n1	.	89µM	.	.
COc1ccc(-n2nc(C3CCN(Cc4ccc(C)cc4)CC3)[nH]c2=O)cc1	.	.	.	.
COc1ccc(CNC(=O)c2nc(S(=O)(=O)Cc3ccccc3)ncc2Cl)cc1	?	?	25µM	.
Cn1ccc2c(-c3cc(NCCO)nc(N)n3)ccnc21	.	28.2µM	.	.
O=C(CCc1ccccc1)NC1CCN(c2nnc3ccccn23)CC1	.	25.1µM	.	.
O=C(NCC1CCCCC1)C1CCc2nnc(C3CCN([S+](=O)([O-])c4ccccc4Cl)CC3)n21 (stereo unspecified)	.	/	.[12.5 µM]	.
COC(=O)c1cc(C#N)c(N2CC[C@H](CO)[C@@H](O)C2)nc1C	.	25µM	.	.
